Assay results reported in PubChem BioAssay (NCI).
The panel holds about 83,000 compounds, 20% with a hit somewhere; the sample as a whole holds those more often.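 48-hour exposure, single concentration, 96-well plates; percent growth endpoint where 0 means no net growth. Active: below 10.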 Activity calls are given as the source filed them.

Test system: HCT-116 colon
Test: NCI-60 one-dose screen, 48 h (100 = growth as untreated, 0 = no growth, -100 = all killed)
Details: 10 µM unless noted

Compound | growth
CCOC(=O)C1=C(C)NC(SCc2nnc(-c3ccc(Cl)cc3)o2)=NC1c1ccc(Cl)cc1 (stereo not given) | 46.2% (inactive)
O=Cc1ccc2nc(C(Cl)(Cl)Cl)ccc2c1 | 96.7% (inactive)
CCCc1n(Cc2ccc3ccccc3c2)c2ccccc2[n+]1Cc1ccc2ccccc2c1 | -91.2% (active)
CC(CN1CCN(CCOCCO)CC1)CN1c2ccccc2Sc2ccc(Cl)cc21 (stereo not given) | 37.5% (inactive)
Clc1ccc(Nc2ncnc3c2sc2ncccc23)c(Cl)c1 | 27.6% (inactive)
COc1ccc(/C=C(/C(=O)N2CCN(c3ccccc3)CC2)c2cc(OC)c(OC)c(OC)c2)cc1O | 6.78% (active)
C#CCNC(=S)N/N=C(\C)c1ccccn1 | 1.22% (active)
CC(C)NC(=O)OCC#CCOC(=O)NC(C)C | 95.4% (inactive)
Cc1cc(C)c2c(n1)sc1c(Nc3ccc(Cl)cc3Cl)ncnc12 | 24.9% (inactive)
CCCCn1cnc(-c2cc(-c3ccccc3)cc(C(F)(F)F)c2)n1 | 96.7% (inactive)
O=C1c2ccccc2C(=O)c2c1oc1ccc3ccccc3c21 | 62.2% (inactive)
COC1=CC(c2ccc[nH]2)=N/C1=C\c1[nH]c(C)c(C(=O)CCCCCCCCC(=O)O[C@H]2CC[C@H]3C4CCc5cc(O)ccc5C4CC[C@]23C)c1C (stereo not given in full) | 7.77% (active)
CCSc1ccc([C@@H]2[C@@H](N)C(=O)N2c2cc(OC)c(OC)c(OC)c2)cc1 | 10.2% (inactive)
COc1ccc2[nH]cc(C(c3ccc(Cl)cc3)N3CCCC3)c2c1 (stereo not given) | 96.5% (inactive)
Oc1[nH]c2ccc(Cl)cc2c1/C=c1/ccc2c(c1)N=C(c1ccc(F)cc1)N=2 | 9.48% (active)
